Hits are enriched below; roughly 2% of the tested compounds scored in any of these assays.
SKBR3 24h inh = SK-BR-3 proliferation inhibitors, primary screen, cell-based, human, 24 h | SK-BR-3 viability, CellTiter-Glo ATP luminescence; stronger effect = lower value | actives 0.47% (n = 41,000) | AID 847, 2007 | viability, % at 10 µM;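 active means viability at or below the median of all test compounds minus 3 SD, in both replicates if run twice, cut at about 45% in these data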
Her2 expr inh = inhibitors of Her2 protein expression, primary screen, SKBR-3 cells, AlphaScreen, 66K library | SKBR-3 HER2 protein level, 18-24 h; stronger effect = lower value | HER2 level % of control, % at 10 µM | actives 0.69% (n = 65,000) | AID 645, 2007;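 active means HER2 level under 5% of the carrier-only control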
Jurkat viability = cytotoxicity toward Jurkat T cells, primary screen, cytotoxicity control, cell-based, Jurkat E6.1, 60K MLSMR library; AID 463, 2006; inhibition, % at 4 µM; actives 1.2% (n = 56,000); Jurkat E6.1 viability, ATP luminescence, 48 h;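 active means inhibition above the mean inhibition of all tested compounds plus 3 SD, cut at about 28% in these data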
Numbers stand for hits; . = inactive; / = no result given.

SMILES	SKBR3 24h inh	Her2 expr inh	Jurkat viability
CCc1ccc(-c2nc(CN3CCCC(C(=O)NCCc4ccc(OC)c(OC)c4)C3)c(C)o2)cc1 (configuration not stated)	/	-23	.
Cc1cc(C)n(-c2ccc(C(=O)Nc3ccc(S(=O)(=O)NCc4ccco4)cc3)cc2)n1	/	.	64.9
Cc1c(=O)n(OCc2c(F)cccc2F)c2ccccc2[n+]1[O-]	.	.	/
CC1CCN(Cc2nc3c(c(=O)n(C)c(=O)n3C)n2CCN2CCOCC2)CC1	.	.	/
CCOC(=O)Cc1csc(NC(=O)CC)n1	/	.	.
CCOC(=O)c1c(C)c(C(=O)Nc2cc(F)ccc2F)c(C)n1C	/	.	40
COc1ccc2nc(NC(=O)CN(c3ccc(C)cc3)S(=O)(=O)c3c(C)nn(C)c3C)sc2c1	.	.	.
COc1ccc(OC)c(Nc2cc(C)nc3ccccc23)c1	.	.	.
CCOc1ccc(C2=Nn3c(nnc3-c3ccc(OC)cc3)SC2)cc1	.	.	62
CCOC(=O)c1[nH]c(C)c(C(=O)Nc2ccc(C)c(F)c2)c1C	/	.	49.3
CCNC(=O)c1c(C)[nH]c(C(=O)OCC)c1C	/	.	.
CCc1nnc(NC(=O)CSc2nccn2-c2cc(C)cc(C)c2)s1	/	.	.
COc1ccc(CNC(=O)c2ccc(=O)oc2)cc1OC	.	.	.
COc1ccccc1-c1cc(C(F)(F)F)nc(N2CCCC2)n1	.	.	/
O=C(Oc1ccc(-c2nnco2)cc1)N(c1ccccc1)c1ccccc1	/	.	.
COCCn1nnnc1C(c1ccc(Cl)cc1)N1CCSCC1 (configuration not stated)	.	.	.
O=C(O)CN1C(=O)CC(Cc2ccc(Cl)cc2)C1=O (configuration not stated)	.	-20	.
Cc1csc(NC(=O)CSc2nnc(-c3ccoc3C)n2Cc2ccco2)n1	.	.	.
COC(=O)CSc1nnc([C@H](Cc2ccccc2)NC(=O)OC(C)(C)C)o1	.	.	.
O=C(NCCCn1ccnc1)c1ccncc1	.	.	.
COc1ccc(-c2cc(O)cc(O)c2)cc1	.	.	.
CCOCCCNS(=O)(=O)c1ccc(Br)cc1	.	.	.
O=C(Cc1cscn1)c1ccc(O)cc1O	.	-18.5	/
C=CCn1c(COc2ccc(Cl)cc2)nnc1SCC(=O)N1CC(=O)Nc2ccccc21	/	.	.
COc1cccc(N2CCN(c3ncnc4c3[nH]c3ccc(F)cc34)CC2C)c1 (configuration not stated)	5.7	-26	/
SMILES	SKBR3 24h inh	Her2 expr inh	Jurkat viability
COc1ccc(S(=O)(=O)N2CCCCCC2)cc1C(=O)OCc1c(C)noc1C	/	.	.
COc1cc(C)c(C(C)C)cc1S(=O)(=O)n1cnc(C)c1	/	.	85.1
CCN(C(=O)COC(=O)c1cc(C)n(-c2ccc(F)cc2)c1C)C1CCS(=O)(=O)C1 (configuration not stated)	/	-20.1	.
CCC1Oc2ccccc2N(CC(=O)Nc2ccc3c(c2)OCCO3)C1=O (configuration not stated)	.	.	/
CCOC(=O)c1c(CN2CCCCC2)oc2ccc(O)cc12	.	.	.
O=C1c2ccccc2C(=O)N1CSc1ncccn1	.	.	.
Cc1nc2c(sc3nc4c(cc32)COC(C)(C)C4)c(=O)n1CC(=O)NCc1ccco1	.	.	/
COc1ccccc1-c1nnc2sc(-c3ccc(N(C)C)cc3)nn12	.	.	99
O=C(CN1C(=O)C2C3C=CC(C3)C2C1=O)Nc1ccc2c(c1)OCCO2 (configuration not stated)	32	.	.
C#CCOC(=O)c1ccccc1C(=O)n1nnc2ccccc21	.	.	.
COC1(c2cc(-c3ccccc3)nc(N)n2)CCCCC1	/	.	.
Cc1ccc2[nH]c(=O)c(CN(Cc3ccco3)C(=O)c3ccncc3)cc2c1	.	.	40.2
C=CCNC(=O)c1ccc2c(c1)nnn2C	.	.	/
O=C(NC1CCCCC1)N1CCCCCC1	.	.	.

Screening data as filed in PubChem.
